Screening data from PubChem.
Sm TGR block: blocks Schistosoma mansoni thioredoxin glutathione reductase; Q962Y6; purified TGR, DTNB reduction, TNB absorbance 405 nm; Potency, µM (highest dose often 114 µM), without a hit: top-dose activity change, negative = inhibition, usual class: inhibitors; hit rate 3% among 360,000; also: potency is read from the fitted curve at half-maximal effect; % is scaled to controls: 0 for no effect and ±100 for the full control effect; nearly all actives have a fitted effect of over 60% in size
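First, TGR (20 nM dispensed) and NADPH were mixed with compound. Second, a 15 min room-temperature incubation followed. Third, further NADPH and then DTNB were added to start the reaction. Finally, TNB absorbance was monitored kinetically.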
Pf growth 48h: inhibits P. falciparum growth in the first generation, 48 h; P. falciparum luciferase growth in erythrocytes, 48 h; Potency, µM (series often up to 28.7 µM), inactives show top-dose activity change, negative = inhibition, usual class: inhibitors; hit rate 5.9% among 310,000; also: potency is read from the fitted curve at half-maximal effect; % is scaled to controls: 0 for no effect and ±100 for the full control effect
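Compounds are pin-transferred into medium, infected erythrocytes (2% hematocrit, 0.1% parasitemia final) are added, and plates sit one parasite generation at 37 C in 5% CO2. Detection reagent is then added and luminescence measured.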
HCV inh: HCV inhibition. Huh7.5.1 HCVcc-Cre infection, luciferase reporter, 44 h. Potency, µM (doses to about 41.8 µM), for the others: at the top dose activity change, negative = inhibition, hits mostly inhibitors. hit rate 3.4% among 340,000; also: potency is read from the fitted curve at half-maximal effect; % is scaled to controls: 0 for no effect and ±100 for the full control effect
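Cells seeded at 1,000/well and cultured 4 h, then compounds added followed by HCVcc-Cre virus (~0.5 moi). After 44 h further culture, luciferase substrate was added, plates held 15 min at room temperature, and luminescence read for 15 sec.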
Pf growth 96h: P. falciparum growth inhibition at 96 hour, primary screen for plastid delayed-death inhibitors; AID 504834; hit rate 6.9% among 320,000; Potency, µM (series often up to 28.7 µM), for inactives: at the highest dose activity change, negative = inhibition, usual class: inhibitors; P. falciparum luciferase reporter growth, 96 h; also: potency is read from the fitted curve at half-maximal effect; % is scaled to controls: 0 for no effect and ±100 for the full control effect
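P. falciparum expressing integrated firefly luciferase grown in erythrocytes (2% hematocrit, 0.05% parasitemia final) with compounds for 96 hours at 37 C, 5% CO2. Growth inhibition read as loss of luminescence after adding luciferase detection reagent.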
SARS PLP yeast: blocks SARS-CoV papain-like protease in a yeast assay | S. cerevisiae expressing SARS-CoV PLpro, growth rescue | Potency, µM (top dose mostly 32.9 µM), inactives show at the top dose activity, positive = growth rescue, most hits filed as activators | hit rate 0.19% among 330,000; calls by dose curve; also: potency is read from the fitted curve at half-maximal effect; 0% is about no effect; nearly all actives have a fitted effect of over 55% in size
HCMV inh: human cytomegalovirus inhibition; HFF cells, HCMV-luciferase reporter, 72 h; active compounds read low; activity change, negative = inhibition, % at 57.5 µM; hit rate 4.5% among 410,000; AID 1259415; in the data active = activity change below about -60%; inconclusive = no clear call, values can overlap the other calls; inactive = above about -39%; also: % is scaled to controls: 0 for no effect and ±100 for the full control effect
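HFF cells seeded 16 h at 37C, treated with compounds, infected with luciferase-reporter HCMV at MOI 1 PFU/cell; luciferase read at 72 h post infection, normalized to buffer-only and Salinomycin controls.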
Starred values were filed as active, the others as inactive; ? = inconclusive; nt = not tested or not shown; [ ] = dose if it differs, or a comment. This is a sample that favours compounds with a hit; in the whole collection about 15% have one here. Unless noted, calls follow the shape of the dose curve; as a rule, active = well fitted curve in the direction sought with a large enough effect; inconclusive = small, poorly fitted or top-dose-only effect, or another doubt; inactive = no such curve, though single readings can be large; an effect the other way counts as inactive or inconclusive.

SMILES | Sm TGR block | Pf growth 48h | HCV inh | Pf growth 96h | SARS PLP yeast | HCMV inh
Cn1ncc([N+](=O)[O-])c1C(=O)Nc1ccc(-c2nc3ccccc3o2)cc1 | -16% | 6% | -26% | 4.7µM* | 0% | 0
CSCC[C@H](NC(=O)Cc1c(C)c2c(cc(C)c3c(C)coc32)oc1=O)C(=O)O | -11% | -17%[0.00184 µM] | 17% | -6% | 15% | 7
Cc1ccn2c(Nc3ccc(C(C)C)cc3)c(-c3cccs3)nc2c1 | 3% | nt | nt | nt | nt | -1
O=C(CSC1=NCCN1)NC(c1ccccc1)c1ccccc1 | 16% | ? | 10µM* | -20% | -1% | 40
COc1ccc(C(c2nnnn2CCc2ccccc2)N2CCN(C3CCCC3)CC2)cc1OC (stereo unspecified) | -6% | -19% | 2% | 0.59µM* | 2% | 24
CN1CCN(c2ccc(C(F)(F)F)cc2NC(=O)Nc2ccccc2)CC1 | 14% | nt | ? | 1.5µM* | 8% | -25
COc1cccc(C(C(=O)NCC2CCCO2)N(C(=O)Cn2nnc3ccccc32)c2ccc(NC(C)=O)cc2)c1 (stereo unspecified) | 6% | ? | 9% | 40% | -3% | -39
COc1ccc(C(=O)N2CCCC(Nc3ccc(F)cc3)C2)cc1F (stereo unspecified) | -21% | 24% | -9% | 10µM* | -6% | -18
COC(=O)CN(c1cc([N+](=O)[O-])ccc1OC)S(C)(=O)=O | 19% | -8% | 17% | 15µM* | -2% | -13
CCCCC(CC)CNC(=O)CN1C(=O)CSc2ccc(S(=O)(=O)N3CCOCC3)cc21 (stereo unspecified) | 2% | nt | nt | nt | nt | -4
CCOc1ccc(CN2C(=O)c3ccccc3Sc3ccc(C(=O)OC)cc32)cc1 | 1% | nt | nt | nt | nt | -21
Cc1cc(S(=O)(=O)Nc2ccc(C(=O)NCC3(N4CCCCC4)CCCCC3)cc2)ccc1F | 1% | ? | -20% | 13µM* | 5% | -5
COCCCNC(=S)Nc1ccc2nc(N3CCOCC3)cc(C)c2c1 | ? | 10%[0.00184 µM] | -29% | 2% | -1% | -5
COc1ccc(S(=O)CC(=O)Nc2ccc(Cl)cc2Cl)cc1 (stereo unspecified) | -3% | 13% | -2% | 44% | 0% | -66*
O=C(COc1ccc(S(=O)(=O)N2CCOCC2)cc1)Nc1ccc2c(c1)OCCO2 | 1% | ? | 12% | nt | -2% | -12
Oc1ccc(C[C@@H]2CNCCN2CCC23CC4CC(CC(C4)C2)C3)cc1 | -12% | 10µM* | ? | 2.1µM* | 3% | -87*
COc1ccc(C2(C)NC(=O)N(CC(=O)Nc3ccc(Br)cc3F)C2=O)cc1OC (stereo unspecified) | 8% | ? | ? | 3.7µM* | -2% | -17
O=C(/C=C/c1ccccc1Cl)Nc1cccc(S(=O)(=O)NC2=NCCCCC2)c1 | 7% | 0% | ? | ? | -3% | 50
Cc1ccc(C)c(N2CCN(S(=O)(=O)c3ccc4[nH]c5c(c4c3)CCCCC5)CC2)c1 | 2% | nt | nt | nt | nt | -20
O=C(NCc1cc2ccccc2[nH]1)C1CCC(=O)N(CCCN2CCCC2=O)C1 (stereo unspecified) | -34% | 2% | 11% | 10µM* | 5% | 0
O=C(CN1CCN(S(=O)(=O)c2cc(C(F)(F)F)ccc2Cl)CC1)N1CCc2ccccc2C1 | 40µM* | 13µM* | 11µM* | ? | -5% | -28
O=C(Nc1cc(S(=O)(=O)N2CCCCC2)ccc1N1CCOCC1)c1ccc(C(F)(F)F)cc1 | 0% | 9.3µM* | -14% | 13µM* | 4% | -25
CCOC(=O)c1cccc(NC(=S)NC(=O)c2cccnc2)c1 | 22µM* | ? | -5% | ? | 6% | 13
Fc1ccc(-c2c[nH]c(=S)n2Cc2ccccc2)cc1 | -3% | 10µM* | -13% | ? | 18% | -34
Cc1ccc(N2CCn3c2nc2c3c(=O)n(CCCc3ccccc3)c(=O)n2C)cc1C | 11% | nt | nt | nt | nt | -22
Cc1ccc(-c2cc3nccc(-c4cc([N+](=O)[O-])ccc4O)n3n2)cc1 | -2% | nt | nt | nt | nt | -63*
CC1(C)Cc2c(c(-c3ccccc3)[nH]c(=O)c2C#N)CS1 | -13% | -2% | 0% | 1% | 2% | -5
Cc1cccc(CC2CC(=O)N(c3nc4ccccc4s3)C2=O)c1 (stereo unspecified) | nt | -3% | 2% | 92%[1.15 µM] | 0% | -15
